The results in this text go back to PubChem BioAssay (NCI).

Some test systems named below: HCT-15 colon; HT29 colon; SNB-75 CNS; SNB-19 CNS; U251 CNS; PC-3 prostate; SK-MEL-5 melanoma; UACC-62 melanoma; LOX IMVI melanoma; SK-MEL-28 melanoma.
Common to all, as to test: NCI-60 one-dose screen, 48 h (100 = growth as untreated, 0 = no growth, -100 = all killed)
Conditions in all cases: 10 µM unless noted

This is part of a sample that, as a whole, favours compounds with a hit. Of some 83,000 tested, about 20% had one in any assay.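 96-well plates, one dose, 48 hours. Percent growth reported; active if below 10.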 Values without a mark were called inactive. Calls of active or inactive are those of the source.

For the compound `Nc1ncnc2c1N=C(c1ccc([N+](=O)[O-])cc1)CC(c1ccc3c(c1)OCO3)N2` (stereo not given), the growth with HCT-15 colon is 103%; in the assay on HT29 colon, 97.3%; in the assay with SNB-75 CNS, 69.1%; in the assay with SNB-19 CNS, 83.6%; in the assay with U251 CNS it was 89%; with PC-3 prostate, 72.6%. The growth is 80.2% in the assay on SK-MEL-5 melanoma, 77.9% with UACC-62 melanoma, 85.3% in the assay on LOX IMVI melanoma and 108% in the assay on SK-MEL-28 melanoma.
Regarding `Oc1c(Cl)cc(Cl)c2ccc(CN3CCNCC3)nc12`, the growth in the assay with HCT-15 colon is 19.5%; with HT29 colon, 105%; in the assay on SNB-75 CNS it was 45.9%; in the assay on SNB-19 CNS, 41.9%; with U251 CNS, 26.8%; in the assay with PC-3 prostate, 40.3%. Moreover, the growth in the assay on SK-MEL-5 melanoma is 42.8%; in the assay on UACC-62 melanoma it was 33.3%; in the assay on LOX IMVI melanoma, 45.3%; with SK-MEL-28 melanoma it was 62.3%.
As to `O=C(CN1C(=O)NC2NC(=O)NC21)N/N=C/c1cccc([N+](=O)[O-])c1` (stereo not given), the growth with HCT-15 colon is 100%; in the assay on HT29 colon, 107%; in the assay with SNB-75 CNS it was 80%; in the assay on SNB-19 CNS it was 98.8%; in the assay with U251 CNS, 111%; in the assay with PC-3 prostate, 106%. In addition, the growth is 100% in the assay on SK-MEL-5 melanoma, 88.8% with UACC-62 melanoma, 98.1% in the assay with LOX IMVI melanoma and 111% in the assay with SK-MEL-28 melanoma.
Regarding `Cc1[nH]c(C(=O)Nc2ccccc2OC2CCNC2)c(Cl)c1Cl` (stereo not given), the growth was 77.7% with HCT-15 colon; 77.8% with HT29 colon; 65.2% with SNB-75 CNS; 85.3% in the assay on SNB-19 CNS; 64.4% in the assay with U251 CNS; 80.2% in the assay on PC-3 prostate. In addition, the growth in the assay with SK-MEL-5 melanoma was 85.8%; with UACC-62 melanoma it was 68.1%; in the assay with LOX IMVI melanoma it was 30.7%; with SK-MEL-28 melanoma, 106%.
Turning to `CC(Cc1cccc2ccccc12)C(N)=O` (stereo not given), the growth with HCT-15 colon was 101%; with HT29 colon, 101%; in the assay on SNB-75 CNS it was 98.6%; with SNB-19 CNS, 104%; in the assay on U251 CNS, 105%; in the assay on PC-3 prostate, 93.8%. Also, the growth in the assay with SK-MEL-5 melanoma was 101%; in the assay with UACC-62 melanoma, 98.8%; in the assay with LOX IMVI melanoma, 101%; in the assay on SK-MEL-28 melanoma it was 108%.
With `COc1cccc(C(=O)Nc2cccc(NC(=O)c3ccccn3)c2)c1`, the growth in the assay on HCT-15 colon is 90.7%; in the assay on HT29 colon, 93.1%; in the assay with SNB-75 CNS, 90.3%; in the assay on SNB-19 CNS, 108%; in the assay on U251 CNS, 109%; with PC-3 prostate it was 98.3%. In addition, the growth in the assay on SK-MEL-5 melanoma is 97.3%; in the assay on UACC-62 melanoma, 96.3%; with LOX IMVI melanoma it was 95.2%; in the assay with SK-MEL-28 melanoma, 97.5%.
Take `COc1ccc(CNc2c3ccccc3nc3ccccc23)cc1OC`: the growth with HCT-15 colon is 10.3%; with HT29 colon it was 4.44% (active); in the assay on SNB-75 CNS, 24.8%; with SNB-19 CNS, 21.8%; with U251 CNS, 23.2%; with PC-3 prostate it was 22%. The growth in the assay on SK-MEL-5 melanoma was 17.5%; in the assay with UACC-62 melanoma it was 26.8%; with LOX IMVI melanoma, -3.83% (active); in the assay with SK-MEL-28 melanoma, 35.2%.
Turning to `Cc1ccc(OCCOCCOCCOCCOc2ccc(C)n(O)c2=S)c(=S)n1O`, the growth was 28.5% in the assay with HCT-15 colon; 23.9% in the assay on HT29 colon; 33.1% with SNB-75 CNS; 15.3% with SNB-19 CNS; 9.43% (active) in the assay with U251 CNS; 32.7% in the assay with PC-3 prostate. For the same compound, the growth is -15.8% (active) with SK-MEL-5 melanoma, -0.19% (active) in the assay on UACC-62 melanoma, 4.26% (active) in the assay on LOX IMVI melanoma and 31% in the assay with SK-MEL-28 melanoma.
As for `CCN1CCN(CCOc2ccc(CNc3ccc4nc(CCC5CCCCC5)[nH]c4c3)cc2)CC1`, the growth with HCT-15 colon is -17.7% (active); with HT29 colon, 8.35% (active); in the assay with SNB-75 CNS, 79.8%; in the assay with SNB-19 CNS, 39.3%; in the assay with U251 CNS it was -19.7% (active); in the assay with PC-3 prostate it was 42%. Besides, the growth with SK-MEL-5 melanoma is -96.5% (active); in the assay with UACC-62 melanoma, -16.4% (active); in the assay with LOX IMVI melanoma, -78.6% (active); with SK-MEL-28 melanoma, -88% (active).
For `O=C(/C=C/c1ccc([N+](=O)[O-])cc1)c1cccc(Nc2nc(Nc3ccccc3)nc(Nc3ccccc3)n2)c1`, the growth was 68.6% with HCT-15 colon; 68.2% with HT29 colon; 52.4% in the assay on SNB-75 CNS; 93.7% in the assay with SNB-19 CNS; 58% in the assay on U251 CNS; 62.1% in the assay with PC-3 prostate. The growth was 62.8% with SK-MEL-5 melanoma, 82.7% with UACC-62 melanoma, 67.9% with LOX IMVI melanoma and 88.3% in the assay on SK-MEL-28 melanoma.
Turning to `Cc1cc2nc(C(Cl)Cl)nc(-c3ccccc3)n2n1`, the growth with HCT-15 colon was 41.2%; in the assay with HT29 colon, 12.6%; with SNB-75 CNS, -4.36% (active); in the assay with SNB-19 CNS, 62.7%; in the assay with U251 CNS it was 36%; with PC-3 prostate, 65.1%. Also, the growth was 94.4% with SK-MEL-5 melanoma, 88.9% in the assay with UACC-62 melanoma, 75.1% in the assay on LOX IMVI melanoma and 85.1% in the assay on SK-MEL-28 melanoma.
For the compound `CN(C)C(=S)NN=C(c1ccccn1)c1ccccn1`, the growth in the assay with HCT-15 colon was 37.3%; in the assay with HT29 colon it was 27.9%; in the assay with SNB-75 CNS, -22.2% (active); in the assay with SNB-19 CNS, 32.7%; in the assay with U251 CNS, 18.1%; in the assay on PC-3 prostate, 37.7%. The growth in the assay with SK-MEL-5 melanoma is -19.8% (active); in the assay with UACC-62 melanoma, 9.88% (active); in the assay on LOX IMVI melanoma it was 8.85% (active); in the assay on SK-MEL-28 melanoma, 30.7%.
For `COc1ccc(C(=O)/C=C/Nc2cc(-c3ccccc3)nn2-c2ccccc2)cc1`, the growth in the assay on HCT-15 colon was 88.1%; with HT29 colon, 99.4%; with SNB-75 CNS it was 94%; with SNB-19 CNS, 92%; in the assay on U251 CNS, 93.2%; with PC-3 prostate, 86.8%. Besides, the growth in the assay with SK-MEL-5 melanoma was 93%; in the assay with UACC-62 melanoma, 72.2%; in the assay on LOX IMVI melanoma, 92.9%; with SK-MEL-28 melanoma, 99.5%.
